Measurements from PubChem BioAssay (NCATS).
Results filed as inconclusive are left out. Active and inactive are the calls of the source. Calls follow the shape of the dose curve; as a rule, active = well fitted curve in the direction sought with a large enough effect; inconclusive = small, poorly fitted or top-dose-only effect, or another doubt; inactive = no such curve, though single readings can be large; an effect the other way counts as inactive or inconclusive.

Key:
[1] = Quantitative High-Throughput drug screen in 47 multiple myeloma cell lines against the NCATS MIPE library collection: KMM1_JCRB cell viability assay (AID 1918960); settings: KMM1 myeloma viability, CellTiter-Glo ATP luminescence, 48 h; series mostly up to 45.8 µM; also: nearly all actives have a fitted effect of over 30% in size
How it was run: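 Cell viability inhibition in this qHTS is measured via ATP content (CellTiter-Glo) after 48 h drug exposure at 37 °C. Wells hold 500 cells; DMSO-treated wells define 100% and medium-only wells 0%.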

[2] = Quantitative High-Throughput drug screen in 47 multiple myeloma cell lines against the NCATS MIPE library collection: KHM11_PLB cell viability assay (AID 1918962); settings: KHM11 myeloma cell viability, CellTiter-Glo ATP luminescence, 48 h; series mostly up to 45.8 µM; also: nearly all actives have a fitted effect of over 35% in size
How it was run: (§1)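 Relative luminescence from CellTiter-Glo served as the viability signal, referenced to DMSO-treated (100%) and cell-free medium (0%) controls. Treatment lasted 48 hours at 37C with 500 cells per well.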

[3] = Quantitative High-Throughput drug screen in 47 multiple myeloma cell lines against the NCATS MIPE library collection: JIM1_ECACC cell viability assay (AID 1918964); settings: JIM1 myeloma viability, CellTiter-Glo ATP luminescence, 48 h; series mostly up to 45.8 µM
How it was run: (§2)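 Myeloma cell lines, 500 cells per well, exposed to MIPE 4.0 library compounds for 48 h at 37C, 5% CO2. Viability from ATP by CellTiter-Glo luminescence; normalised to DMSO (100%) and media-only (0%) wells.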

[4] = Quantitative High-Throughput drug screen in 47 multiple myeloma cell lines against the NCATS MIPE library collection: INA6_PLB cell viability assay (AID 1918965; also: nearly all actives have a fitted effect of over 55% in size); settings: INA6 myeloma viability, CellTiter-Glo ATP luminescence, 48 h; series mostly up to 45.8 µM
How it was run: as §1

[5] = Quantitative High-Throughput drug screen in 47 multiple myeloma cell lines against the NCATS MIPE library collection: H1112_PLB cell viability assay (AID 1918967; also: nearly all actives have a fitted effect of over 30% in size); settings: H1112 myeloma cells viability, ATP luminescence, 48 h; series mostly up to 45.8 µM
How it was run: as §2

[6] = Quantitative High-Throughput drug screen in 47 multiple myeloma cell lines against the NCATS MIPE library collection: Karpas25_ECACC cell viability assay (AID 1918968; also: nearly all actives have a fitted effect of over 35% in size); settings: Karpas25 myeloma viability, CellTiter-Glo ATP, 48 h; series mostly up to 45.8 µM
How it was run: as §2

[7] = Quantitative High-Throughput drug screen in 47 multiple myeloma cell lines against the NCATS MIPE library collection: KMS27_JCRB cell viability assay (AID 1918970); settings: KMS27 myeloma cells, CellTiter-Glo ATP viability, 48 h; viability (% of DMSO): at 45.8 µM (top of the series); also: nearly all actives have a fitted effect of over 30% in size
How it was run: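 CellTiter-Glo luminescence after 48 h drug exposure at 37 °C; 500 cells/well, 1536-well format, pin-tool compound addition; DMSO = 100%, media-only = 0% viability.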

[8] = Quantitative High-Throughput drug screen in 47 multiple myeloma cell lines against the NCATS MIPE library collection: JIM3_ECACC cell viability assay (AID 1918963; also: nearly all actives have a fitted effect of over 35% in size); settings: JIM3 myeloma viability, CellTiter-Glo ATP, 48 h; series mostly up to 45.8 µM
How it was run: as §1

[9] = Quantitative High-Throughput drug screen in 47 multiple myeloma cell lines against the NCATS MIPE library collection: JJN3_DSMZ cell viability assay (AID 1918966; also: nearly all actives have a fitted effect of over 50% in size); settings: JJN3 myeloma cells viability, CellTiter-Glo ATP, 48 h; series mostly up to 45.8 µM
How it was run: as §2

Measured: Potency
Potency is read from the fitted curve at half-maximal effect.

CN(C)c1nc(Cc2ccc(NC(=O)c3ccc(C(F)(F)F)cc3)cc2)nc(N(C)C)c1CC(=O)O
active: [6] 10.5 µM
not listed: [8] | [9]
inactive: all other assays above

COc1ccc(CCC(=O)Nc2nc3ccc(Cl)cc3s2)cc1OC
inactive: [1] | [2] | [9] | [7]
active: [8] 14.8 µM

O=C(O)C1=CC(O)C(O)[C@H](O)C1 (some centres undefined)
not listed: [3] | [9]
inactive: all other assays above

CCC(=C(CC)c1ccc(O)cc1)c1ccc(O)cc1
inactive: [2] | [8]
active: [1] 18.7 µM | [3] 16.6 µM | [9] 9.35 µM | [5] 18.7 µM

O=C(Nc1cccc(Cl)c1)Nc1ncc(CCNc2ncnc3ccsc23)s1
active: [1] 5.9 µM | [2] 4.18 µM | [8] 13.2 µM | [4] 7.43 µM | [9] 5.26 µM | [5] 0.0833 µM | [6] 18.7 µM

CC1=C(C(=O)Nc2cc3cn[nH]c3cc2F)C(c2ccc(C(F)(F)F)cc2)CC(=O)N1 (centres undefined)
active: [4] 18.7 µM
inactive: [1] | [2] | [8] | [5]

COc1cccc(OC)c1-c1cc(C(=O)NC2(C(=O)O)C3CC4CC(C3)CC2C4)nn1-c1ccnc2cc(Cl)ccc12 (centres undefined)
not listed: [3] | [4] | [9]
inactive: all other assays above

N#CC(c1ccc(Cl)cc1)c1c(Cl)cc(-n2ncc(=O)[nH]c2=O)cc1Cl (centres undefined)
active: [1] 5.9 µM | [2] 0.372 µM | [3] 20.9 µM | [4] 23.5 µM | [9] 16.6 µM | [5] 20.9 µM | [6] 8.33 µM | [7] 5.9 µM

O=C(O)CCC=CCC[C@@H]1[C@H](N2CCCCC2)[C@@H](O)C[C@@H]1OCc1ccc(-c2ccccc2)cc1
inactive: [1] | [2] | [9] | [5] | [7]

CN1CCN2c3ncccc3Cc3ccccc3C2C1 (centres undefined)
inactive: [1] | [2] | [8] | [4] | [5]
active: [7] 1.05 µM

CN1CC(=O)NC1=NC(=O)Nc1cccc(Cl)c1
active: [1] 4.69 µM | [2] 14.8 µM | [8] 13.2 µM | [4] 14.8 µM | [9] 8.33 µM | [5] 16.6 µM | [6] 5.26 µM

OC[C@H]1O[C@@H](OCCc2ccc(O)cc2)[C@H](O)[C@@H](O)[C@H]1O
inactive: [1] | [2] | [8] | [3] | [7]

CNC1[C@H](O)C(O[C@@H]2C(O)C(O[C@H]3O[C@H]([C@@H](C)NC)CC[C@H]3N)[C@@H](N)C[C@H]2N)OC[C@]1(C)O (some centres undefined)
not listed: [3] | [8] | [9]
inactive: all other assays above

CC=C1C2C=C(C)CC1(N)c1ccc(=O)[nH]c1C2 (centres undefined)
not listed: [3] | [4]
inactive: all other assays above

COc1cc(CNC(=O)CCCCC=CC(C)C)ccc1O
inactive: [1] | [2] | [8] | [5] | [6]

C=C1[C@H](n2cnc3c(=O)[nH]c(N)nc32)C[C@H](O)[C@H]1CO
active: [1] 18.7 µM | [2] 4.69 µM | [4] 11.8 µM | [5] 11.8 µM | [6] 2.96 µM | [7] 5.9 µM
inactive: [9]

CCCCC(F)(F)[C@@]1(O)CC[C@H]2[C@H](CC(=O)[C@@H]2CCCCCCC(=O)O)O1
inactive: [1] | [2] | [8] | [4] | [5]

CCC[C@H](Nc1nc(-c2ccc(NC(=O)NCC)c(OC)c2)ncc1C)c1cccnc1
active: [1] 0.001 µM | [4] 0.001 µM | [9] 0.0235 µM | [5] 0.0047 µM | [7] 0.001 µM
inactive: [2]

CCN1CCN(c2ccc(Nc3cc(N(C)C(=O)Nc4c(Cl)c(OC)cc(OC)c4Cl)ncn3)cc2)CC1
active: [6] 18.7 µM
inactive: [1] | [8] | [5] | [7]

CN1C(=O)C(Cc2c[nH]c3ccccc23)NC1=S (centres undefined)
active: [6] 13.2 µM
not listed: [2] | [3]
inactive: all other assays above

Nc1ccn([C@@H]2O[C@H](CO)[C@@H](O)[C@H]2O)c(=O)n1
inactive: [1] | [8] | [9]

CC1(C)C(N(O)C(=O)Nc2ccc(Cl)cc2)N(c2ccc(Cl)cc2)C(=O)N1CC(=O)NN=CC=Cc1ccc([N+](=O)[O-])o1 (centres undefined)
active: [8] 14.8 µM | [4] 7.43 µM | [9] 4.18 µM | [5] 9.35 µM | [6] 8.33 µM
inactive: [1] | [7]

CC(C)(CO)[C@@H](O)C(=O)NCCC(=O)O
not listed: [2] | [3] | [4]
inactive: all other assays above

Cc1ccc(C2=Nc3ccc(Cl)cc3OC2)cc1
active: [1] 3.32 µM | [9] 5.26 µM | [6] 3.72 µM
inactive: [8] | [5]

COc1ccc2c(c1)CC[C@H]1[C@@H]2CC[C@]2(C)[C@@H](NCCCCCCN3C(=O)C=CC3=O)CC[C@H]12
inactive: [1] | [8] | [5] | [6]

Cc1nn(Cc2ccccc2Cl)c(C)c1CN(C)CC(O)COc1ccc(Cl)cc1 (centres undefined)
active: [1] 5.9 µM | [8] 18.7 µM | [4] 20.9 µM | [6] 20.9 µM

CCC(=O)NCC[C@@H]1CCc2ccc3c(c21)CCO3
active: [8] 13.2 µM | [6] 13.2 µM
inactive: [1] | [7]

Cc1cc(NC(=O)Nc2ccc(N(C)C)cc2)c2cc(F)cc(F)c2n1
inactive: [1] | [8] | [7]
active: [6] 3.72 µM
